From PubChem BioAssay

The compounds below were run against Mitogen-activated protein kinase 7 (Homo sapiens) (UniProt Q13164) (assay: Gal4-ERK5 driven luciferase induction – cell-based, HTS, primary screen (AID 1508626;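 also: luciferase driven by Gal4-ERK5 fusion binding five Gal4 sites before minimal TATA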)). Conditions: HeLa Gal4-ERK5 transactivation, 18 h, at 5 µM, hits give high values;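 active = luciferase signal above three times the same-plate solvent-only control wells; inactive = the rest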.
Sequence of Mitogen-activated protein kinase 7 (Homo sapiens) (Q13164 whole entry, looked up, the tested form may be a part): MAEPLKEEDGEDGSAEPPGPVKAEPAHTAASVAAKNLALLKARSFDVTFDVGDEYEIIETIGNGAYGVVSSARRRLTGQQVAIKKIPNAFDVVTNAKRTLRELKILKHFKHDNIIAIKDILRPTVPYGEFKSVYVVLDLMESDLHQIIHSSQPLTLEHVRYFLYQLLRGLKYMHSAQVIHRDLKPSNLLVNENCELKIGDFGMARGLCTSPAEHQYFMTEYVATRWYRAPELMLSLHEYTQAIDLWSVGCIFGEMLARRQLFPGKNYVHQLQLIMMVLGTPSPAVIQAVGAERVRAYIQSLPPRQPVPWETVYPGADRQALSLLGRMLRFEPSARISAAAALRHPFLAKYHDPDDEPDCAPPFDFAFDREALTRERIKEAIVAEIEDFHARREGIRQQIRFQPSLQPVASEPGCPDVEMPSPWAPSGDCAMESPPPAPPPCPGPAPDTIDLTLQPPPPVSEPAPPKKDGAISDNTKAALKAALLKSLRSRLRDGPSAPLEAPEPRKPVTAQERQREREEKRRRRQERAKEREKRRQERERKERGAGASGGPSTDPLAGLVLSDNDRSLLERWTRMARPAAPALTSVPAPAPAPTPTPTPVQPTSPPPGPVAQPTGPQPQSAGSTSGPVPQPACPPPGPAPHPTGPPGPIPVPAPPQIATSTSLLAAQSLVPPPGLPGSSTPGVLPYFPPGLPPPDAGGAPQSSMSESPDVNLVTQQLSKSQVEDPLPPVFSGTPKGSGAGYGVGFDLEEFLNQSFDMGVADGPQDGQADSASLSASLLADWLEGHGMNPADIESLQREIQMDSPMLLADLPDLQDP

Luciferase signal, inactive:
CC1(C)CCCC2(C)C3C(O)CC2(C)C(O)C31 (configuration not stated) 64 AU, C[C@H]1[C@@H](O)O[C@@H]2O[C@@]3(C)CC[C@H]4[C@H](C)CC[C@@H]1[C@@]24OO3 52 AU, COC(=O)CC[C@@H](C)[C@H]1CC[C@H]2[C@@H]3CC[C@@H]4C[C@H](O)CC[C@]4(C)[C@H]3C[C@H](O)[C@]12C 108 AU, CCCCCCCCCCCC[C@@H](C(=O)O)[C@H](C)C(=O)O 32 AU, COc1ccc(-c2cc(=O)c3c(O)c(OC)c(OC)c(OC)c3o2)cc1 120 AU, COC(=O)C[C@H]1C(C)(C)C(=O)[C@@H]2CC3C4=CC(=O)O[C@@H](c5ccoc5)[C@]4(C)CCC3[C@@]1(C)C2=O (some centres not stated) 24 AU, CC(C)(O)[C@H]1CC[C@]2(C)[C@H]3CC[C@@H]4[C@@]5(C)CCCC(C)(C)[C@@H]5[C@@H](O)C[C@@]4(C)[C@]3(C)CC[C@@H]12 84 AU, CC[C@H](CC[C@@H](C)[C@H]1CC[C@H]2[C@@H]3CC[C@H]4C[C@@H](O)CC[C@]4(C)[C@H]3CC[C@]12C)C(C)C 12 AU, C=CCSC[C@H](N)C(=O)O 44 AU, COc1cc(-c2oc3cc(O)ccc3c(=O)c2O)ccc1O 92 AU, COC(=O)C[C@H]1C(C)(C)C(=O)[C@@H]2CC3=C(CC[C@]4(C)C3=CC(=O)O[C@H]4c3ccoc3)[C@@]1(C)C2=O 24 AU, CC(=O)OC1C[C@@]2(C)C(CC[C@@H]2C(C)=O)C2CCC3=CC(=O)CC[C@]3(C)C12 (some centres not stated) 108 AU
